High-throughput results deposited in PubChem by National Center for Advancing Translational Sciences (NCATS).
PLK1 PBD block: PLK1 (human) polo-box domain binding inhibition | Plk1 PBD binding of FITC phosphopeptide, fluorescence polarization | Potency, µM, inactives show max response, negative = inhibition, hits mostly inhibitors | 2.8% of 360,000 active | AID 720504; further: potency means the concentration at half of the fitted maximal effect; series mostly up to about 57 µM; on the % scale 0 is the no-effect control and ±100 the full control effect; nearly all actives have a fitted effect of over 65% in size
PI5P4K alpha inh: blocks human PI5P4K alpha kinase activity; P48426; max response, %; 1.2% of 330,000 active; PI5P4Kalpha enzyme, ADP-Glo luminescence, 60 min; stronger effect = lower value; active means max response of -50% or lower; inconclusive means between -30% and -50%; inactive means -30% or higher; further: value at the top dose of about 77 µM; on the % scale 0 is the no-effect control and ±100 the full control effect
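qHTS, 1536-well: enzyme/substrate mix, compound by pin tool, 5 microM ATP final; RT 60 min; ADP-Glo reagents 1 (45 min) then 2 (30 min); luminescence.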
TCR act: activators of T cell receptors; primary human leukocytes, anti-CD3, IL-2 HTRF, 48 h; Potency, µM (top dose mostly 9.22 µM), for the others: at the highest dose activation of IL-2 secretion, most hits filed as activators; 330,000 tested, under 10 active; further: % of control where 0% means no effect
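Activity was scored as IL-2 release from primary human leukocytes given only a TCR signal (a-CD3 beads) plus compound for 48 hr. Detection used a two-antibody HTRF format read at 665nm.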
WRN inhibitor: blocks human WRN helicase; WRN helicase unwinding, fluorescent forked duplex, kinetic; Potency, µM (series often up to 114 µM), for the others: top-dose activity change, negative = inhibition, most hits filed as inhibitors; 0.46% of 360,000 active; AID 651768; further: potency means the concentration at half of the fitted maximal effect; on the % scale 0 is the no-effect control and ±100 the full control effect; nearly all actives have a fitted effect of over 55% in size
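Primary qHTS, 1536-well format. 20 nM WRN + compound, 15 min RT; start with 100 nM forked fluorophore/quencher duplex, 2 mM ATP (final); kinetic read ex 525/em 598 nm.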
VDR inh: vitamin D3 receptor (human) inhibition. P11473. VDR-SRC2-3 peptide fluorescence polarization, 2 h. Potency, µM, without a hit: max response, negative = inhibition, actives largely listed as inhibitors. 0.93% of 400,000 active; further: potency means the concentration at half of the fitted maximal effect; on the % scale 0 is the no-effect control and ±100 the full control effect
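Two reagent solutions held at 4 deg C in the dark were dispensed, compounds pinned at 23 nl, and the mixture incubated 2 h at room temperature. Read-out: fluorescence polarization of VDR–SRC2-3 peptide binding.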
FEN1 inh: blocks human flap endonuclease 1; P39748; Recombinant FEN1 flap cleavage, fluorescence, 15 min; Potency, µM (top dose mostly 114 µM), without a hit: top-dose activity change, negative = inhibition, usual class: inhibitors; 0.35% of 390,000 active; AID 588795; further: potency means the concentration at half of the fitted maximal effect; on the % scale 0 is the no-effect control and ±100 the full control effect; nearly all actives have a fitted effect of over 65% in size
Target sequence (P39748 whole entry, looked up): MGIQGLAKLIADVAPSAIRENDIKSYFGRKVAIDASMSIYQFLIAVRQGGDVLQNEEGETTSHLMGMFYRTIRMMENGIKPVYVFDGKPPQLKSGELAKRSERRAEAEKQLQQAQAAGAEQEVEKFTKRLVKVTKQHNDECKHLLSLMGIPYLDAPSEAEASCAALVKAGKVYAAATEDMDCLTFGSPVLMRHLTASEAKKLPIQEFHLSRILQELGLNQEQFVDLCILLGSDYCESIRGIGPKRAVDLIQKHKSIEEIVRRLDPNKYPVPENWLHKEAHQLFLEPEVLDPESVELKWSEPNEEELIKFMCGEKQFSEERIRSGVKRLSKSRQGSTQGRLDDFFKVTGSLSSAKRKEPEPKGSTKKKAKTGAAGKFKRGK
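Potency values derive from four-parameter Hill fits of normalized qHTS data. The reaction used 10 nM FEN1 preincubated 15 min at room temperature with compound, then 50 nM DNA substrate, read at 0 and 15 min.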
* hit, by the source's call; ? = inconclusive; / = no result shown; ! = not confirmed by another sample; [ ] = remark or other dose. Most compounds without a hit are left out; they make up all but 3.7% or so of the library. Unless noted, the call rests on the fitted dose curve; in most records, active means well fitted curve in the direction sought with a large enough effect; inconclusive means small, poorly fitted or top-dose-only effect, or another doubt; inactive means no such curve, though single readings can be large; an effect the other way counts as inactive or inconclusive.

SMILES | PLK1 PBD block | PI5P4K alpha inh | TCR act | WRN inhibitor | VDR inh | FEN1 inh
Cc1nnc(N(Cc2ccco2)C(=O)c2cccc(C#N)c2)s1 | 29.9µM* | -8.1 | 1.0% | 5.0% | 2.1% | -2.8%
CC(=O)N[C@@H](CSC/C=C(\C)CC/C=C(\C)CC/C=C(\C)CCC=C(C)C)C(=O)O | / | / | / | / | 35.5µM*! | /
COc1cccc(C(=O)Nc2ccccc2C(=O)OCc2cc(=O)n3nc(C4CC4)sc3n2)c1 | / | / | / | / | 6.1% | -1.1%
CC(=O)Nc1nonc1-c1nnc(SCC(=O)Nc2ccc(C)c(Cl)c2)n1C | / | / | / | / | 4.2% | -4.6%
CCN1C(=O)c2ccccc2S(=O)c2ccc(C(=O)N3CCN(c4ccccc4OC)CC3)cc21 (centres undefined) | / | / | / | / | -6.7% | -9.4%
COc1ccccc1C(=O)N/C(=C/c1ccc(Br)cc1)C(=O)N1CCCC1 | 26.7µM* | -24.6 | -2.9% | -22.4% | 6.7% | 10.9%
Oc1[nH]c(=S)sc1/C=C1\C(c2ccccc2)=Nc2ccccc21 | -22.2% | -73.7* | -4.2%[46.1 µM] | -30.3% | -18.3% | -3.1%
Cc1ccc(NC(=O)CSc2nc3ccc(NC(=O)c4cccs4)cc3s2)c(C)c1 | / | / | / | / | 7.9% | 7.5%
Cc1ccc(NC(=O)Cn2nnc(C(=O)NCCc3ccccc3)c2N)c(C)c1 | 5.97µM* | -26.9 | 0.5% | -0.2% | ? | -6.5%
CC(=O)c1cc2c(cc1N/C(=N/S(=O)(=O)c1ccc(Cl)cc1)c1ccc(F)cc1)OCO2 | / | / | / | / | 11.8% | -0.8%
CCOC(=O)c1sc(NC(=O)c2cc(-c3ccccc3C)nc3ccccc23)c(C#N)c1C | 5.32µM* | -19.2 | -3.5% | ? | -10.2% | -1.0%
C#CC[N+](C)(C)CCCCCCCCC | 37.7µM* | -5.9 | -7.4%[46.1 µM] | -23.0% | -16.6% | -2.2%
C=CCN1CCc2c(cc(O)c(O)c2Cl)C(c2ccccc2)C1 (centres undefined) | -4.5% | -18.9 | -1.3% | 1.2% | 4.7% | ?
N/C(=N\OC(=O)CCCN1C(=O)c2ccccc2C1=O)c1ccccn1 | -2.5% | 0.3 | -56.9% | 1.3% | 0.4% | -3.6%
CC(C)OCCCNC(=S)Nc1ccc(S(N)(=O)=O)cc1 | 5.97µM* | -23.0 | -8.8%[46.1 µM] | -27.0% | ? | -0.1%
COc1ccc2nc(NC(=O)c3cc(=O)c4cc(C)cc(C)c4o3)sc2c1 | / | / | / | / | 5.3% | -12.7%
CCOc1cc(/C=C2\NC(=O)NC2=O)ccc1OC(C)C(=O)O (centres undefined) | -13.3% | -7.3 | -3.5% | 7.1% | -1.8% | 8.0%
Cc1ccc(O)c(NC(=O)c2ccc(Br)c(S(=O)(=O)N3CCCCC3)c2)c1 | / | / | / | / | 3.2% | -9.8%
COc1cc(C(=O)N/N=C/c2ccc(OC(=O)c3ccccc3)c(OC)c2)ccc1O | -13.1% | -0.2 | -1.4% | -26.4% | 12.7% | -6.8%
CC(C)C(=O)N1CCC(n2nccc2NC(=O)CCOc2ccccc2)CC1 | -5.3% | -1.1 | -1.7% | 8.2% | 11.4% | -0.9%
COc1cc(C2NC(=O)NC3=C2C(=O)OC3)cc(OC)c1OC (centres undefined) | 29.9µM* | -0.6 | 0.4% | 7.3% | -21.7% | 4.4%
Cc1ccccc1-c1n[nH]c(=S)o1 | -10.0% | -17.8 | 5.9% | -8.9% | -5.1% | -6.1%
Cc1ccccc1CNC(=O)C1CCCN(c2nnc(-n3c(C)ccc3C)s2)C1 (centres undefined) | / | / | / | / | -5.0% | 2.0%
CCOc1ccc(S(=O)(=O)N/N=C(\C)c2ccc(OC)cc2OC)cc1 | 15µM* | -27.1 | -11.4% | -9.4%[57.1 µM] | ? | -2.1%
CCOc1cc(C2NC(=O)N(C)C(C)=C2[N+](=O)[O-])ccc1OC(C)=O (centres undefined) | -5.5% | 3.9 | 4.1% | -4.0% | -12.8% | 13.1%
SMILES | PLK1 PBD block | PI5P4K alpha inh | TCR act | WRN inhibitor | VDR inh | FEN1 inh
Cc1ccc(-c2n[nH]c(=S)n2/N=C/c2cccn2C)cc1 | -18.7% | -10.3 | 0.4% | -22.8% | 6.4% | 1.4%
C#CCOc1ccc(/C=C2/C(=O)N(c3cccc(C(=O)O)c3)N=C2C)cc1OC | 1.89µM* | -18.8 | 2.1% | ? | ? | ?
Cc1nn(C(=O)CCCn2cc([N+](=O)[O-])cn2)c(C)c1Cl | 21.2µM* | ? | -3.0% | 2.8% | -7.9% | 3.9%
Cc1cccc(OCCCn2c(CCNC(=O)C3CCCCC3)nc3ccccc32)c1 | / | / | / | / | -1.1% | ?
O=C1/C(=C\c2ccc(O)c(O)c2)C(c2ccccc2)=NN1c1ccccc1 | 15µM* | -74.6* | / | ? | -23.8% | -14.0%
COc1ccc(N2Cc3cccc(C(=O)O)c3C2=O)cc1 | ? | ? | 6.4% | 50.1µM* | 8.2% | -16.5%
CCS(=O)(=O)N1CC(=O)N(c2ccc(C)c(C)c2)C(C)(C(=O)NC2CCCCC2)C1 (centres undefined) | / | / | / | / | 16.3% | 4.1%
O=C(Nc1nnc(-c2cccs2)o1)c1cccc(C(F)(F)F)c1 | 29.9µM* | 9.6 | 12.6% | -3.4% | ? | 10.4%
C=CCOc1cccc(NC(=O)c2ccccc2SC)c1 | 26.7µM* | -2.6 | 10.3% | 0.7% | -18.7% | -23.3%
Cc1c(C(=O)Nc2c3c(nn2C(C)(C)C)CS(=O)(=O)C3)cccc1[N+](=O)[O-] | 7.52µM* | -2.9 | -0.1% | -5.5% | ? | 2.9%
C[C@H]1CN([C@@H](C)CO)C(=O)CCCn2nncc2CO[C@@H]1CN(C)C(=O)Nc1ccc2c(c1)OCO2 | 5.32µM* | 5.0 | / | -3.5% | / | /
CCCCC[C@H](O)/C=C/C=C\C/C=C\CCCCCCC(=O)O | / | / | / | / | 0.7% | /
CCc1ccc(-c2nc(CSCC(=O)NCc3ccc(C)cc3)c(C)o2)cc1 | / | / | / | / | -16.3% | -14.8%
COc1ccc(NC(=O)CSc2nnc(C3CC3)n2C)cc1 | 23.8µM* | -28.1 | 0.7% | ? | 28.2µM* | -4.3%
CC1N(C)c2cc(NC(=O)c3ccco3)ccc2C1(C)C (centres undefined) | -8.4% | / | 0.9% | 50.1µM* | 38.9% | ?
CCOC(=O)c1ccc(OS(=O)(=O)c2ccccc2)c(OC)c1 | 26.7µM* | -3.4 | -5.7%[46.1 µM] | 3.8% | ? | 7.4%
O=[N+]([O-])c1cnccc1Nc1ccc(F)cc1 | -14.2% | 1.2 | -1.2%[46.1 µM] | 9.5% | 10.7% | -2.8%
Cn1nc(C(=O)Nc2nc(-c3ccccn3)cs2)c2ccccc2c1=O | 13.4µM* | -28.0 | 4.1% | -2.7% | ? | -0.7%
